# Measured values taken from PubChem BioAssay (Tox21).
# Inconclusive results are not listed. Entries that show only a call come without a potency. The source made the active and inactive calls. Unless noted, calls follow the shape of the dose curve; as a rule, active = well fitted curve in the direction sought with a large enough effect in the repeat runs; inconclusive = weak or mixed curves; inactive = no such curve, though single readings can be large; an effect the other way counts as inactive or inconclusive.
# Experiments:
# [1] = qHTS assay to identify small molecule antagonists of the retinoid acid receptor (RAR) signaling pathway - cell viability counter screen (AID 1159551); also: nearly all actives have a fitted effect of over 35% in size
# Summary of the method: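 Cells (C3RL4) are plated, incubated overnight, dosed with compound in DMSO, then given retinol at 1 uM final. After 6 h at 37 C, CellTiter-Glo is added and luminescence read following 30 min at room temperature.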
# [2] = qHTS assay to identify small molecule antagonists of the estrogen related receptor (ERR) signaling pathway from Tox21 library - cell viability counter screen (AID 1224834); also: nearly all actives have a fitted effect of over 30% in size; also: potency is read from the fitted curve at half-maximal effect
# Summary of the method: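 ERR cells, 2,000/well; 6 h settle at 37 C/5% CO2; pin-tool compound transfer in DMSO; 17.5 h at 37 C; CellTiter-Fluor, 30 min; fluorescence intensity.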
# [3] = biological target: Luciferin 4-monooxygenase (Photinus pyralis) (UniProt P08659); assay: qHTS assay to identify small molecule inhibitors of firefly luciferase (AID 1224835); also: nearly all actives have a fitted effect of over 25% in size; also: potency is read from the fitted curve at half-maximal effect
# Chain of Luciferin 4-monooxygenase (Photinus pyralis) (P08659 whole entry, looked up): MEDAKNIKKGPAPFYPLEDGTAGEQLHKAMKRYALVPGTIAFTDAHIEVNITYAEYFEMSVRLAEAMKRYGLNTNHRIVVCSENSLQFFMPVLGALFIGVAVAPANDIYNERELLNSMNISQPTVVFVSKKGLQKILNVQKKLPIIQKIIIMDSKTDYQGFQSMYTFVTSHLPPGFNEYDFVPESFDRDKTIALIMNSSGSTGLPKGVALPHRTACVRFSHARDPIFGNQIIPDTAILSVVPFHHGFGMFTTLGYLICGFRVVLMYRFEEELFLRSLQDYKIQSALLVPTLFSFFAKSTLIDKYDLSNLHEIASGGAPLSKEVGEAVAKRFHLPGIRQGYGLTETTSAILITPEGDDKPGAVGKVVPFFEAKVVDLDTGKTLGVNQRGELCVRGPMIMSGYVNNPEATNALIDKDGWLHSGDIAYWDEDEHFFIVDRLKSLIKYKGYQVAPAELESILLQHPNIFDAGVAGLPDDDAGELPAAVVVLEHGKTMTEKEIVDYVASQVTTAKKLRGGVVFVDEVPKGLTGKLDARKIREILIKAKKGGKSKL
# Summary of the method: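 Inhibition of purified Photinus luciferase is measured by luminescence. Substrate levels (D-luciferin, ATP) sit at their KM values. Each compound is tested in a concentration series.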
# [4] = qHTS assay to identify small molecule agonists of the constitutive androstane receptor (CAR) signaling pathway - cell viability counter screen (AID 1224836); also: series mostly up to about 92 µM; nearly all actives have a fitted effect of over 45% in size
# Summary of the method: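 Cells were seeded and incubated 4 hrs. Compounds were added across 15 concentrations together with PK11195 at 0.75 uM final. Plates were incubated 23 hrs at 37 C. CellTiter-Fluor was added and fluorescence measured.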
# [5] = qHTS assay to identify small molecule antagonists of the constitutive androstane receptor (CAR) signaling pathway - cell viability counter screen (AID 1224837); also: nearly all actives have a fitted effect of over 45% in size; also: potency is read from the fitted curve at half-maximal effect
# Summary of the method: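 Viability was measured with CellTiter-Fluor in a HepG2 line carrying stably transfected hCAR and a CYP2B6-2.2kb construct. Cells were exposed for 23 hr at 37 C to 15 compound concentrations with 50 nM CITCO as agonist.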
# [6] = biological target: Nuclear receptor subfamily 1 group I member 3 (Homo sapiens) (UniProt Q14994); assay: qHTS assay to identify small molecule antagonists of the constitutive androstane receptor (CAR) signaling pathway (AID 1224838);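 also: HepG2 cells stably expressing hCAR with CYP2B6 luciferase reporter stimulated by CITCO; nearly all actives have a fitted effect of over 40% in size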
# Chain of Nuclear receptor subfamily 1 group I member 3 (Homo sapiens) (Q14994 whole entry, looked up): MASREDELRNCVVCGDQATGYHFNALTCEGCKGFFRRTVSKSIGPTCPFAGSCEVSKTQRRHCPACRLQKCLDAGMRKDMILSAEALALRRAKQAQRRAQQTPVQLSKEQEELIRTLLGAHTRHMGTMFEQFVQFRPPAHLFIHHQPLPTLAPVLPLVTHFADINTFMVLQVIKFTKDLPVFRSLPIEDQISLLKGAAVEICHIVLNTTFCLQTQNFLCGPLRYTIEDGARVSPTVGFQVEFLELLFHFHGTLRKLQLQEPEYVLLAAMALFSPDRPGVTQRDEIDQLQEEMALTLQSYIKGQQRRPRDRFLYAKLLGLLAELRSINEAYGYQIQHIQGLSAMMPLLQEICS
# Summary of the method: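 Antagonist mode used CITCO at a final 50 nM to activate CAR in human hepatoma HepG2 cells carrying stable hCAR and a 2.2 kb CYP2B6 promoter-luciferase construct. Compounds were tested at 15 concentrations over 24 h, with luminescence as the end point.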
# [7] = biological target: Nuclear receptor subfamily 1 group I member 3 (Homo sapiens) (UniProt Q14994); assay: qHTS assay to identify small molecule agonists of the constitutive androstane receptor (CAR) signaling pathway (AID 1224839); also: nearly all actives have a fitted effect of over 15% in size; also: potency is read from the fitted curve at half-maximal effect
# Summary of the method: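 Cells were plated and incubated 4 hrs, then dosed with compounds at 15 concentrations. PK11195 was added to 0.75 uM final. After 24 hrs at 37 C, luciferase luminescence was measured.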
# [8] = qHTS assay to identify small molecule antagonists of the estrogen related receptor signaling pathway with the pleiotropic PPARgamma coactivator (PGC) from Tox21 10K library - cell viability counter screen (AID 1224840; active = well fitted cell-killing curve with a large enough effect in the repeat runs, not every such curve was filed as active; also: nearly all actives have a fitted effect of over 40% in size)
# Summary of the method: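 Multiplexed viability counter screen in the PGC/ERR cell line: cells treated with DMSO-dissolved compounds for 17.5 hours at 37 C, then viability measured as CellTiter-Fluor fluorescence.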
# [9] = qHTS assay to identify small molecule antagonists of the estrogen related receptor signaling pathway with the pleiotropic PPARgamma coactivator (PGC) from Tox21 10K library (AID 1224841; call rule not given here; also: series mostly up to about 92 µM; actives are mostly falling curves and most rising ones were filed inactive; nearly all actives have a fitted effect of over 50% in size)
# Summary of the method: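 Steps: plate 2,000 PGC/ERR cells per well; incubate 6 h at 37 C with 5% CO2; transfer compounds from DMSO stocks by pin tool; incubate 18 h at 37 C; add One-Glo; measure luminescence 30 min later.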
# [10] = qHTS assay to identify small molecule agonists of the estrogen related receptor signaling pathway with the pleiotropic PPARgamma coactivator (PGC) from Tox21 10K library (AID 1224842); also: nearly all actives have a fitted effect of over 15% in size; also: potency is read from the fitted curve at half-maximal effect
# Summary of the method: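 Luminescence from One-Glo (30 min, room temperature) measured after PGC/ERR cells had 18 h at 37 C with pinned compound (23 nL in DMSO). Cells had been seeded at 2,000 per well and pre-incubated 6 h.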
# [11] = biological target: Thyrotropin receptor (Homo sapiens) (UniProt P16473); assay: qHTS assay to identify small molecule agonists of the thyroid stimulating hormone receptor (TSHR) signaling pathway (AID 1224843; calls by dose curve; also: nearly all actives have a fitted effect of over 45% in size)
# Chain of Thyrotropin receptor (Homo sapiens) (P16473 whole entry, looked up): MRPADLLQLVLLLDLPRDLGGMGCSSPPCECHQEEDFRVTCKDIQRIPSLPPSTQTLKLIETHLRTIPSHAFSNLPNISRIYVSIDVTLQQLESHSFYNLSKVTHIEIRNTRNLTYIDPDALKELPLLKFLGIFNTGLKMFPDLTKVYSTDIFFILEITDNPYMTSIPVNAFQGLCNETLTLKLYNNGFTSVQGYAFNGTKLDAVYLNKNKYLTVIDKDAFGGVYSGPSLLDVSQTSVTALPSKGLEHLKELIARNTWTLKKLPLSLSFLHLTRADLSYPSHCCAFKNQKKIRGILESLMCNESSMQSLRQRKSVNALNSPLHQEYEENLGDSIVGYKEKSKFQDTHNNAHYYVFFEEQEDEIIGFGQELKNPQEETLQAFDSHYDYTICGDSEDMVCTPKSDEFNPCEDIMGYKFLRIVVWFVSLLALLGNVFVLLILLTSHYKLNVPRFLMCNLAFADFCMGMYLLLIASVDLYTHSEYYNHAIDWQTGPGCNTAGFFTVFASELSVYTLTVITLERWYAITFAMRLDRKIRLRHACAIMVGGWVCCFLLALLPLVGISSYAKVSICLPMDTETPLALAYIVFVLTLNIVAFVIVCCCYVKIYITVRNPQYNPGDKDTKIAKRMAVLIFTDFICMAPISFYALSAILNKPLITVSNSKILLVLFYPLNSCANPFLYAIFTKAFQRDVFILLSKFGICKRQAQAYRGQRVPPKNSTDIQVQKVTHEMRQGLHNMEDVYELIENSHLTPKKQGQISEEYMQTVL
# Summary of the method: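 A cell-based cAMP HTRF format was run in TSHR-transfected HEK293 cells, 800 per well. Treatment: 30 min, room temperature. Detection: 1 h with labelled cAMP and anti-cAMP cryptate. Concentration-response over 15 points, three replicates.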
# [12] = qHTS assay to identify small molecule agonists of the retinoic acid receptor (RAR) signaling pathway (AID 1159553); also: potency is read from the fitted curve at half-maximal effect
# Summary of the method: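 Seed C3RL4 reporter cells at 1,000 per well and incubate overnight at 37 C. Add compounds in DMSO, incubate 6 hr. Add luciferase reagent, wait 30 min at room temperature, read luminescence.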
# [13] = qHTS assay to identify small molecule antagonists of the retinoic acid receptor (RAR) signaling pathway (AID 1159552; also: nearly all actives have a fitted effect of over 50% in size; also: potency is read from the fitted curve at half-maximal effect)
# Summary of the method: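 Retinol at 1 uM final stimulated RARE-luciferase expression in C3RL4 cells exposed to test compounds for 6 hr at 37 C. Reduced luminescence, read 30 min after detection reagent, indicated pathway antagonism.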
# [14] = qHTS assay to identify small molecule antagonists of the estrogen related receptor (ERR) signaling pathway - cell viability counter screen (AID 1224818); also: series mostly up to about 46 µM
# Summary of the method: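 ERR cells, 2,000/well; 6 h settle at 37 C/5% CO2; compound pin transfer (DMSO); 17.5 h at 37 C; CellTiter-Fluor, 30 min, fluorescence read.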
# [15] = qHTS assay to identify small molecule antagonists of the estrogen related receptor signaling pathway with the pleiotropic PPARgamma coactivator (PGC) cell viability counter screen (AID 1224822;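 also: series mostly up to about 46 µM; viability read after 17.5 h compound exposure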)
# Summary of the method: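 Multiplexed viability counter screen run in PGC/ERR cells treated with compounds for 17.5 h at 37 C; live-cell protease signal measured by CellTiter-Fluor fluorescence.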
Structure (SMILES),Potency [1],Potency [2],Potency [3],Potency [4],Potency [5],Potency [6],Potency [7],Potency [8],Potency [9],Potency [10],Potency [11],Potency [12],Potency [13],outcome [14],outcome [15]
CC(=O)OC/C=C/c1ccccc1,inactive,inactive,inactive,inactive,inactive,inactive,inactive,inactive,inactive,inactive,inactive,,,,
O=C(CC(=O)c1ccccc1)c1ccccc1,inactive,,6.06 µM (active),inactive,inactive,,,inactive,inactive,29.3 µM (active),inactive,8.27 µM (active),,,
Oc1ccc(Sc2ccc(O)cc2)cc1,inactive,,,inactive,inactive,inactive,57.2 µM (active),,,,,,inactive,,
CN(C)C/C=C(/c1ccc(Br)cc1)c1cccnc1,inactive,inactive,inactive,inactive,inactive,,,inactive,,,inactive,inactive,,inactive,inactive
CCN(CC)CCNC(C(=O)OCCC(C)C)c1ccccc1 (centres undefined),inactive,,inactive,inactive,inactive,,,inactive,inactive,,inactive,,,,
CCCCOc1ccc(CC(=O)NO)cc1,inactive,18.8 µM (active),inactive,,,inactive,inactive,,,,,29.8 µM (active),inactive,,
C=CCCCCCC,inactive,inactive,inactive,inactive,inactive,inactive,inactive,inactive,inactive,inactive,inactive,,inactive,,
Nc1ccc(C(=O)Nc2ccccc2N)cc1,inactive,inactive,,inactive,inactive,,inactive,,,11.9 µM (active),inactive,,inactive,,
O=c1c2ccccc2nnn1CCl,inactive,inactive,inactive,inactive,inactive,inactive,,inactive,,,inactive,,inactive,,
C[C@@H](C1=C(CCN(C)C)Cc2ccccc21)c1ccccn1,inactive,inactive,inactive,inactive,inactive,,,,,,inactive,inactive,inactive,,
CCN(CC)CCOc1ccc2c(c1)C(=O)c1cc(OCCN(CC)CC)ccc1-2,inactive,11.9 µM (active),,,23.7 µM (active),,,,inactive,inactive,,,inactive,,
CCOC(=O)[C@H](CCc1ccccc1)N[C@H]1CCc2ccccc2N(CC(=O)O)C1=O,inactive,26.6 µM (active),inactive,inactive,inactive,,inactive,,,,inactive,,29.8 µM (active),,
CC[C@]12CCCN3CCc4c(n(c5ccccc45)C(=O)C1)[C@@H]32,inactive,9.44 µM (active),inactive,,,,,inactive,inactive,inactive,inactive,inactive,,,
